From PubChem BioAssay (NCATS) come the findings set out here.

Each structure is given as a SMILES string. Inconclusive results are not listed. A call without a number means that no potency is given here. Calls of active or inactive are those of the source. The call rests on the fitted dose curve; in most records, active means well fitted inhibition curve with a large enough effect; inconclusive means small, poorly fitted or top-dose-only effect; inactive means flat fitted curve, though single readings scatter.

For this test, the target named is Calcium and integrin-binding protein 1 (Homo sapiens) (UniProt Q99828). Description: Primary qHTS for Identification of Calcium Integrin Binding Protein 1 (CIB1) Competitor (AID 1508620). Further: top concentration of the series differs between compounds. To be noted: CIB1-GST / FITC-alphaIIb peptide fluorescence polarization; series mostly up to 57.7 µM. In a few lines: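 Fluorescence polarization competition: GST-tagged CIB1 (1 uM final) preincubated with compound 15 min at room temperature, then FITC-labelled alphaIIb peptide (100 nM final) added. After 15 min at room temperature, polarization read at Ex 480/Em 540.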
Sequence of Calcium and integrin-binding protein 1 (Homo sapiens) (Q99828 whole entry, looked up): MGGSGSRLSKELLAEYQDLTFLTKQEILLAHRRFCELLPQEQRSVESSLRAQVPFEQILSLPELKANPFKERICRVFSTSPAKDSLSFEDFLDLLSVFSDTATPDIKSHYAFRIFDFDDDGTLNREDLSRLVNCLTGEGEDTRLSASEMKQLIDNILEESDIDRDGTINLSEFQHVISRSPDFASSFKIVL
For orientation: In qHTS, concentration-response curves come from the screen itself.
Consider `C=C1CC[C@@H]2[C@](C)(CO[C@@H]3O[C@H](CO)[C@@H](O)[C@H](O)[C@H]3O)CCC[C@@]2(C)[C@@H]1CCC1=CCOC1=O`, for which the Potency entry is “inactive”. In the case of `COCCCNCC1COc2ccccc2O1` (stereo not given), the Potency result is “inactive”. The entry for `C/C(=C/CCC(CO)C1CCC2(C)C3CCC4C(C)(C)C(OC5OC(CO)C(O)C(O)C5O)CC(O)C45CC35CCC12C)COC1OC(CO)C(O)C(O)C1O` (stereo not given) is “inactive”; for `CC1=CC(=O)C2C(C)(C)CC(O)CC2(C)C1CO` (stereo not given) it is “inactive”. Take `CC1=C2CC3OC3(C)CCC3OC3(C)CC2OC1=O` (stereo not given): the Potency result is “inactive”.
